Fluor 339 460: intrinsic fluorescence of library compounds, ex339/em460 – biochemical, MLSMR library, data from DPM-DC assay, artefact control, profiling panel; 65,000 tested, 5.5% active; fluorescence fold increase at 10 µM; AID 709, 2007; compound autofluorescence, ex339/em460 nm, NADH buffer; active compounds read high; 1 = no-compound wells, NADH background;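 active = at 10 µM, mean starting fluorescence two-fold or more over control wells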;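 note: signal is the first read of a kinetic run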
A340 absorber: compound light absorbance at 340 nm, profiling panel, artefact control, biochemical, MLSMR library, data from PS, PMK, MK assays | compound absorbance at 340 nm, fold over control | fold change at 10 µM | 65,000 tested, under 10 active | AID 708, 2007;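 active = at 10 µM dose, initial 340 nm absorbance at least 2 fold that of control wells; inactive = change under 2 fold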;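 note: initial absorbance extrapolated from kinetic A340 decline of NADH oxidation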
PMK inhibit: S. pneumoniae PMK inhibitors, primary screen, biochemical, mevalonate pathway, pilot trial included; purified PMK, PK/LDH-coupled NADH absorbance 340 nm; AID 539, 2006; inhibition, % at 10 µM; 65,000 tested, 0.49% active; phosphomevalonate kinase (Streptococcus pneumoniae D39);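 active = top-ranked compounds by inhibition in the single 10 µM screen, taking a fixed number of the strongest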
NADH coupling: inhibitors of PK/LDH coupling enzymes, profiling panel, artefact control, biochemical, MLSMR library; coupled PK/LDH NADH assays, four targets; IC50, µM (top dose mostly 10 µM); 65,000 tested, 0.02% active; AID 774, 2007;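 active = single-dose screening hits from any of four coupled enzyme assays that gave an IC50 when retested across doses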;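 note: the DPM-DC format reads NADH fluorescence rather than 340 nm absorbance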
MK inhibit: S. pneumoniae MK inhibitors, primary screen, biochemical, PK/LDH-coupled NADH absorbance; inhibition, % at 10 µM; mevalonate kinase [Streptococcus pneumoniae D39]; 65,000 tested, 0.48% active; purified MK, PK/LDH-coupled NADH absorbance 340 nm;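 active = ranked among the strongest by inhibition in the single 10 µM screen, a fixed top-ranked set picked for dose follow-up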
Spn DPM-DC inh: S. pneumoniae DPM-DC inhibitors, primary screen, biochemical, PK/LDH-coupled NADH fluorescence; diphosphomevalonate decarboxylase (Streptococcus pneumoniae D39); purified DPM-DC; calls only at 10 µM; 65,000 tested, 0.49% active; AID 556, 2006;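 active = the 320 compounds with the highest percent inhibition in the single-dose primary screen, excluding strongly autofluorescent ones, cut at about 32% in these data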;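 note: kinetic rate of NADH fluorescence loss reporting ADP formed by the decarboxylase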
A number is an active result; n = inactive; x = no result given; + = active, no number. A selection: hits, their analogues and other compounds. The true share with any hit is near 6.5%.

SMILES | Fluor 339 460 | A340 absorber | PMK inhibit | NADH coupling | MK inhibit | Spn DPM-DC inh
COC(=O)c1ccc(Sc2ccc(C)cc2)c(N)c1 | 3.08 | n | n | n | n | n
CN1CC=C2C(C#N)=C(N)C(C#N)(C#N)[C@H](c3cccc(Cl)c3)C2C1 (stereo partly drawn) | n | n | n | n | n | n
Cc1cc(NC(=O)c2cnc3ccccn3c2=O)no1 | 3.73 | n | n | n | n | n
Cc1cc(C)n(-c2nc(NCC3CCCO3)c3c4c(sc3n2)COC(C)(C)C4)n1 (stereo not drawn) | 3.72 | n | n | n | n | x
O=C(c1cc2nc(-c3ccccc3)cc(C(F)(F)F)n2n1)N1CCOCC1 | n | n | n | n | n | n
COc1ccccc1CNC(=O)c1ccc(CS(=O)(=O)c2ccccc2OC)o1 | n | n | n | n | n | n
COc1ccccc1CNC(=O)CNCC1CCCO1 (stereo not drawn) | n | n | n | n | n | n
c1ccc(-n2c(-c3ccncc3)nnc2-c2cccs2)cc1 | n | n | n | n | n | n
CCOC(=O)Cc1c(C)nc(-c2ccccc2)[nH]c1=O | n | n | n | n | n | n
CCn1c(/C=N/n2cnnc2)nc2ccccc21 | 2.1 | n | n | n | n | x
O=C(NCc1ccco1)c1cnn2c(C(F)(F)F)cc(-c3ccccc3)nc12 | n | n | n | n | n | n
Cc1cc(=O)n2nc(N3CCC(C(=O)N4CCN(Cc5ccccc5)CC4)CC3)sc2n1 | n | n | n | n | n | n
O=c1oc2ccccc2c(O)c1CN1CCCCC1 | n | n | n | n | x | n
CCOC(=O)c1ccccc1NC1OC(=O)c2ccccc21 (stereo not drawn) | 3.63 | n | n | n | n | x
O=C(NC1CCCC1)C(c1cccs1)N(C(=O)c1ccno1)c1ccccc1 (stereo not drawn) | n | n | n | n | n | n
COc1cc(C(=O)OCC(=O)c2cc(C)n(C)c2C)cc(NC(=O)c2ccco2)c1OC | 2.94 | n | n | n | n | n
Cc1ccccc1-n1c(=O)cc(NCc2ccc3c(c2)OCO3)[nH]c1=O | n | n | n | n | n | n
CC(Sc1ncc(C#N)c(N)n1)C(=O)Nc1ccccc1 (stereo not drawn) | n | n | 26.0 | n | n | n
C=C(CC)C(=O)c1ccc(OCC(=O)O)c(Cl)c1Cl | n | n | n | n | n | n
Cc1ccc2c(c1)C(O)(c1c(C)[nH]c3ccccc13)C(=O)N2 (stereo not drawn) | n | n | n | n | n | n
COCCNC(=O)CSc1nc(-c2ccc(OC)c(OC)c2)cc(C(F)(F)F)n1 | 2.1 | n | n | n | n | n
COc1cccc(/C=N/n2c(SC)nnc2-c2ccccc2)c1OC | 2.1 | n | n | n | n | x
Cc1c2c(nc3c(C(=O)NC4CCCCC4C)cnn13)CCCC2 (stereo not drawn) | 4.42 | n | 29.0 | n | n | x
COc1ccccc1-c1nnc2sc(-c3ccc(N(C)C)cc3)nn12 | 2.32 | n | n | n | n | +
O=C(CSc1nc2c(c(=O)n1-c1ccc(F)cc1)SCC2)NCc1ccco1 | n | n | n | n | n | n
SMILES | Fluor 339 460 | A340 absorber | PMK inhibit | NADH coupling | MK inhibit | Spn DPM-DC inh
COc1cc(C2Nc3cccc4cccc(c34)N2)cc(OC)c1O | 3.2 | n | n | n | n | x
N#Cc1c(N)nc2c(c1-c1ccncc1)CCCC2 | 3.2 | n | n | n | n | n
Cc1ccc(NC(=O)C2CC(=O)NC(N3CCc4ccccc43)=N2)cc1 (stereo not drawn) | n | n | n | n | n | n
CCOC(=O)c1cc2c(=O)n3ccccc3nc2n(CCOC)c1=NC(=O)C(C)(C)C | 2.3 | n | n | n | n | x
O=C(CN1C(=O)c2cccc3cccc1c23)N1CCN(c2cccc(Cl)c2)CC1 | 2.37 | n | n | n | n | n
O=C(c1ccccc1C(=O)N1CCN(c2ccc(F)cc2)CC1)N1CCN(c2ccc(F)cc2)CC1 | n | n | n | n | n | n
O=C1NC(c2ccncc2)Nc2ccccc21 (stereo not drawn) | 2.54 | n | n | n | n | n
CC(C)c1nc2n[nH]c(N)c2c2c1CCC2 | n | n | n | n | n | n
CC(C)c1nc(N2CCOCC2)c(C#N)c2c1CCC2 | 2.03 | n | n | n | n | n
Fc1ccc(-n2c(-c3ccco3)nc3nc4ccccc4nc32)cc1 | 5.1 | n | n | n | n | x
Cc1cc(C(=O)Nc2sc(C)c(-c3ccc(F)cc3)c2C(N)=O)no1 | 2.3 | n | n | n | n | n
COCc1nnc(NC(=O)c2ccc(NC(C)=O)cc2)s1 | n | n | n | n | n | n
CC(=O)c1c(C)nn(CCC(=O)O)c1C | n | n | n | n | n | n
COCc1nc(-c2ccc(-c3ccc(OC)cc3)nc2OC)no1 | 2.13 | n | n | n | n | x
CC1CCN(c2oc(-c3cccc4ccccc34)nc2C#N)CC1 | 3 | n | n | n | n | x
Cc1cc(=O)oc2c(N)c(O)ccc12 | n | n | n | n | n | n
Cc1cccn2c(=O)c3cc(C#N)c(=NC(=O)c4ccccc4)n(Cc4ccco4)c3nc12 | 2.26 | n | n | n | n | x
CCOc1ccccc1-c1nc(C(N)=O)c2[nH]c(=O)n(-c3ccc(F)cc3)c2n1 | 2.1 | n | n | n | n | x
CN(C)C(=O)COc1ccc2cc(-c3ccccc3)c(=O)oc2c1 | 2.95 | n | n | n | n | x
Cc1ccc2c(c1)-c1cc(C)nn1C(c1ccc3c(c1)OCO3)N2 (stereo not drawn) | n | n | n | n | n | n
CCN(CC(=O)Nc1ccccc1C(=O)OC)S(=O)(=O)c1ccc(OC)cc1 | n | n | n | n | n | n
CCCN(CCC)C(=O)CSc1nc2ccccc2c(=O)n1C1CCCC1 | n | n | n | n | n | n
CCOc1cccc2cc(-c3cn4cc(C)ccc4n3)c(=O)oc12 | 5.05 | n | n | n | n | x
CCOC(=O)c1cc2c(=O)n3ccccc3nc2n(CC2CCCO2)c1=NC(C)=O (stereo not drawn) | 2 | n | n | n | n | n
Cc1csc2ncc(C(=O)N3CCc4ccccc43)c(=O)n12 | n | n | n | n | n | n
SMILES | Fluor 339 460 | A340 absorber | PMK inhibit | NADH coupling | MK inhibit | Spn DPM-DC inh
Cc1cc(C(=O)Nc2sc3c(c2C#N)CCC(C)C3)cs1 (stereo not drawn) | 2.02 | n | n | n | n | n
COc1ccc(CCNC(=O)c2ccc3nc(-c4ccco4)c(-c4ccco4)nc3c2)cc1OC | 2.42 | n | n | n | n | n
CCc1nnc(NC(=O)CSc2nnc(Cc3ccccc3)n2Cc2ccccc2)s1 | n | n | n | n | n | n
CCOc1ccc2[nH]c(=O)c(CN(CCO)C(=O)CC)cc2c1 | 3.1 | n | n | n | n | n
CCOC(=O)c1cc2c(=O)n(C)c3ccccc3c2s1 | 2.8 | n | n | n | n | +
CCCCc1nc2ccccc2c(C(=O)O)c1C | n | n | n | n | n | n
COc1ccc(NS(=O)(=O)c2ccc(OC)c3ccccc23)cn1 | n | n | n | n | n | n
CN(C)Cc1nc2ccccc2c(=O)n1Cc1nc(-c2cc3ccccc3o2)cs1 | n | n | n | n | n | +
CCOC(=O)CC(=O)CSc1nc2c(cc1C#N)CCCCCC2 | 2.4 | n | n | n | n | x

Screening results (PubChem BioAssay)
